# Results as given in article PMC7862700, “An all-to-all approach to the identification of sequence-specific readers for epigenetic DNA modifications on cytosine”.
# Key:
# Assay in all cases: DAPPL (digital affinity profiling via proximity ligation, sequencing); 10 mM Tris-HCl pH 7.5, 50 mM NaCl, 1 mM DTT, 4% glycerol, room temperature, 30 min; GST-TFs on glutathione beads, 16-mer random dsDNA library, 0.1% formaldehyde crosslink after washing; high values mean tight binding
# Conditions in all cases: protein: recombinant; tags: N-terminal GST; dsDNA, one strand shown
# FLI1 = target: T1, FLI1 (Homo sapiens, UniProt Q01543 1-452)
# T1 sequence: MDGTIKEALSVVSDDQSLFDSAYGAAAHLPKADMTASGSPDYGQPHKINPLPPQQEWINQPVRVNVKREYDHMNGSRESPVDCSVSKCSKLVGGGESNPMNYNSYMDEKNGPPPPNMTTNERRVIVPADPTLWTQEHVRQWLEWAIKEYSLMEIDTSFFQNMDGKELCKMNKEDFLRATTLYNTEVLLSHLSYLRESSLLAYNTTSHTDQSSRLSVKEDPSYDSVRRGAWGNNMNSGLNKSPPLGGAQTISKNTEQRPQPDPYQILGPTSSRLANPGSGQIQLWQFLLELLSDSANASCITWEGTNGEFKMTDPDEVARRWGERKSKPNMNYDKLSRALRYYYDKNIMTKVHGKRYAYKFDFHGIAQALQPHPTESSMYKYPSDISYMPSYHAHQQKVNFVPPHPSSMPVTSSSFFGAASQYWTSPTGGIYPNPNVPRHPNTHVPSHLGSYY
# Procedure, shortened: (§1)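 Sequencing on an Illumina NextSeq500 followed washing, crosslinking with 0.1% formaldehyde, proximity ligation (BsaI/T4 ligase, 1 h, 37 °C) and PCR amplification of pools that had been incubated for 30 min at room temperature with 200 nmole of a random double-stranded 16-mer DNA library in Tris/NaCl/DTT/glycerol buffer. Each pool held DNA-barcoded human transcription factors, expressed in yeast as GST fusions and captured on glutathione beads, plus a tag-only sample. Binding signal is a hexamer's read frequency for a factor divided by its frequency in the tag-only sample.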
# ELK1 = target: T2, ELK1 (Homo sapiens, UniProt P19419 1-428)
# T2 sequence: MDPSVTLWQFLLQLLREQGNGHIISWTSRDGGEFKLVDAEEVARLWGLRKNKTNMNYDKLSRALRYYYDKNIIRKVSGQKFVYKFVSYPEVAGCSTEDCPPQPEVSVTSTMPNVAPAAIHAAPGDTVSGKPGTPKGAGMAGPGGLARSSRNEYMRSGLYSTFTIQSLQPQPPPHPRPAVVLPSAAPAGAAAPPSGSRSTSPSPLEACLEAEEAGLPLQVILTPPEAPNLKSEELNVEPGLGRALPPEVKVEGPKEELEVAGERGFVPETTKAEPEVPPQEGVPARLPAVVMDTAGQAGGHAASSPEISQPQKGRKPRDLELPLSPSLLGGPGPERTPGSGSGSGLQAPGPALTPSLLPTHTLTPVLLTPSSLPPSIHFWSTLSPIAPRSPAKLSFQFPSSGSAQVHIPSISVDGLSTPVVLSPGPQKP
# Procedure, shortened: as §1
# GABPA = target: T3, GABPA (Homo sapiens, UniProt Q06546 1-454)
# T3 sequence: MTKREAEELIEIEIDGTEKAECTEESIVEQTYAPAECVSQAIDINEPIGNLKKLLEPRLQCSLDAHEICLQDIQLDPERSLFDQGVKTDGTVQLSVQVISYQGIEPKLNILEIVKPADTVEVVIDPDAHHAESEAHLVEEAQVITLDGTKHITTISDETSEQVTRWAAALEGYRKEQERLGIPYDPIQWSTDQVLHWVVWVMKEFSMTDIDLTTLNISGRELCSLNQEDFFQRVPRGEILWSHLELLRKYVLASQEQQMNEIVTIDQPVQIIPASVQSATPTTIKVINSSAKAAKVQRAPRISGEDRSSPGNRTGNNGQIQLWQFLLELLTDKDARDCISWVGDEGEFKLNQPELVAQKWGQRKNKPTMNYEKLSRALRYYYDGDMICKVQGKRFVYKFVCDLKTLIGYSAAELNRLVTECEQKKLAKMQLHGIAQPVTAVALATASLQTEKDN
# Procedure, shortened: as §1
# ERG = target: T4, ERG (Homo sapiens, UniProt P11308 1-479)
# T4 sequence: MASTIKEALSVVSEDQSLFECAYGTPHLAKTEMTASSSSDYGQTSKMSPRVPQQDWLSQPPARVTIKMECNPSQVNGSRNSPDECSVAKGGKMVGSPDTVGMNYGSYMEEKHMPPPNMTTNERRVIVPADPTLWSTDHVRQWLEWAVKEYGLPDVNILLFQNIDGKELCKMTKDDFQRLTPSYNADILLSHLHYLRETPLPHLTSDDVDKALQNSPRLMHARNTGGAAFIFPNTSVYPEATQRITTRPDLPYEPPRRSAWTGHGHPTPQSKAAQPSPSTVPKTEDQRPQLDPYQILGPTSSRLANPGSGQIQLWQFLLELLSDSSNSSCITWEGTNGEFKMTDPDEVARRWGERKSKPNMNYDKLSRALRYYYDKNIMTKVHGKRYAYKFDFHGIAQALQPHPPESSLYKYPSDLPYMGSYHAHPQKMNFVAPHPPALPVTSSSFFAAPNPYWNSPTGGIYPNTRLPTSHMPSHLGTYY
# Procedure, shortened: as §1
# ELF1 = ELF1 (Homo sapiens, UniProt P32519 1-619)
# Chain of ELF1 (P32519 whole entry): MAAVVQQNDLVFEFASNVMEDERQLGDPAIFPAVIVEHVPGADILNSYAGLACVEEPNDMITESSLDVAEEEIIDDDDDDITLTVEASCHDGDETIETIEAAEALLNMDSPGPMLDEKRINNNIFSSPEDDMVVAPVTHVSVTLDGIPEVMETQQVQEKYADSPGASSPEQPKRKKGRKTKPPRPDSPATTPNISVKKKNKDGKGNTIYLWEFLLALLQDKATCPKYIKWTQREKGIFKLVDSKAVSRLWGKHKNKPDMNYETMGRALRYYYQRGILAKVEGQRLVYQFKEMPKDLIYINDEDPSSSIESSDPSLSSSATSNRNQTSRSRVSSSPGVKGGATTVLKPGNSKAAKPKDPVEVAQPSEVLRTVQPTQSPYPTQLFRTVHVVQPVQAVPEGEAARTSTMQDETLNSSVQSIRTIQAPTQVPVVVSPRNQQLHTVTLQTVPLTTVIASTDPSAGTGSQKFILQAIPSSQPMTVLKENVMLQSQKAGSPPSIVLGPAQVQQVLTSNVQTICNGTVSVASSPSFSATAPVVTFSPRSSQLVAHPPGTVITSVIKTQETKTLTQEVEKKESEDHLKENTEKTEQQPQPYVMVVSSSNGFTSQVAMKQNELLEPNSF
# Procedure, shortened: as §1
# EHF = target: T5, EHF (Homo sapiens, UniProt Q9NZC4 1-300)
# T5 sequence: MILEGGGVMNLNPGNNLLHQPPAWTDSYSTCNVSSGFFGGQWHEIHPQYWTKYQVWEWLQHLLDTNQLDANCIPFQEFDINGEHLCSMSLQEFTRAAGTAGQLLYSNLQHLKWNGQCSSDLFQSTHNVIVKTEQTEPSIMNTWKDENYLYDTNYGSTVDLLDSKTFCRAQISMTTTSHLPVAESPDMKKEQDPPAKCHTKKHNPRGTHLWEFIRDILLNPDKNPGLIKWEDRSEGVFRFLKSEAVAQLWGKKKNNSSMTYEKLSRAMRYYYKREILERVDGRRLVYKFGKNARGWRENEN
# Procedure, shortened: as §1
# SPI1 = SPI1 (Homo sapiens, UniProt P17947 1-270)
# Procedure, shortened: as §1
# SPIB = SPIB (Homo sapiens, UniProt Q01892 1-262)
# Chain of SPIB (Q01892 whole entry): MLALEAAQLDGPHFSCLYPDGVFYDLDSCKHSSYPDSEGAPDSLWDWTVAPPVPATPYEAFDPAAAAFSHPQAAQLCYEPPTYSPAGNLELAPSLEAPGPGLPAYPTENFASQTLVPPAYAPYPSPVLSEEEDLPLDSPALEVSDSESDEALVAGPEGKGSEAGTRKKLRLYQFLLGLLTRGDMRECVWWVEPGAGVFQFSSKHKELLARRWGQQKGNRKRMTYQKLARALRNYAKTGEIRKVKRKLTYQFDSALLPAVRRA
# Procedure, shortened: as §1
# ELK3 = target: T6, ELK3 (Homo sapiens, UniProt P41970 1-407)
# T6 sequence: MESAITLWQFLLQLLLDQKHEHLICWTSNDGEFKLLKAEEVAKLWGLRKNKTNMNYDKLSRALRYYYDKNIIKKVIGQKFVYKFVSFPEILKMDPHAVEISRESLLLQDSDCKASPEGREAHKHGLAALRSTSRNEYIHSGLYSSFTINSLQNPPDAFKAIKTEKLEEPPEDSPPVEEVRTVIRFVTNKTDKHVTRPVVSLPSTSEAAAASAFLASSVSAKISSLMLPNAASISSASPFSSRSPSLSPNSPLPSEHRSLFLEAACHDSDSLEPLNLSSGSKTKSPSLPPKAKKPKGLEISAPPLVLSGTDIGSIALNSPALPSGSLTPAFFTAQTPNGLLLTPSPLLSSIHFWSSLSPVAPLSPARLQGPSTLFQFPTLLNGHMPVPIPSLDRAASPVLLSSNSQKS
# Procedure, shortened: as §1
sequence,measurement,setting,value
ATACAG,binding signal,FLI1,"1.16 fold enrichment (6-mer frequency, TF over GST control)"
same,binding signal,ELK1,"1.11 fold enrichment (6-mer frequency, TF over GST control)"
same,binding signal,GABPA,"1.29 fold enrichment (6-mer frequency, TF over GST control)"
same,binding signal,ERG,"1.16 fold enrichment (6-mer frequency, TF over GST control)"
same,binding signal,ELF1,"1.13 fold enrichment (6-mer frequency, TF over GST control)"
same,binding signal,EHF,"1.16 fold enrichment (6-mer frequency, TF over GST control)"
same,binding signal,SPI1,"1.12 fold enrichment (6-mer frequency, TF over GST control)"
same,binding signal,SPIB,"1.15 fold enrichment (6-mer frequency, TF over GST control)"
same,binding signal,ELK3,"1.07 fold enrichment (6-mer frequency, TF over GST control)"
